Results from PubChem BioAssay (NCATS).
Values joined by “and” are separate entries in the source; they are usually repeats but may differ in a detail not shown here. Identical values can stand only once. Records with an inconclusive call do not appear. Active and inactive are the calls of the source. Unless noted, calls follow the shape of the dose curve; as a rule, active = well fitted curve in the direction sought with a large enough effect; inconclusive = small, poorly fitted or top-dose-only effect, or another doubt; inactive = no such curve, though single readings can be large; an effect the other way counts as inactive or inconclusive.

What was measured:
[1] = Validation of Assay for Modulators of Lamin A Splicing (AID 1459; active = well fitted curve in the direction sought with a large enough effect in the signal ratio; the % refers to the signal ratio;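 also: cells exposed to compound for two days before reading; 0% is about no effect; ratio rise marks activators and ratio drop marks inhibitors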)
How it was run: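 Readout: ratio of GFP (500-530 nm) to RFP (575-640 nm) total object intensity by 488 nm laser-scanning cytometry after 48 hrs. Cells were HeLa S3 clones carrying lamin A-EGFP minigene plus DsRed2 viability reporter; vehicle 0.5% DMSO final.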

[2] = qHTS Assay for Lipid Storage Modulators (AID 1519; calls by dose curve; as to activity change, negative = inhibition: % is scaled to controls: 0 for no effect and ±100 for the full control effect); conditions: Drosophila S3 cells, BODIPY lipid droplet/cell ratio, laser cytometry, cells loaded with oleic acid
How it was run: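 Cells seeded at 5,000 per well were treated with compounds over a concentration series and loaded with oleic acid (400 uM, as added). Lipid droplet fluorescence (488 nm excitation, 500-530 nm channel) was read by laser-scanning cytometry and normalized to 20 uM Triacsin C.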

[3] = target: DNA repair nuclease/redox regulator APEX1 (Homo sapiens) (UniProt P27695); assay: qHTS Validation Assay for Inhibitors of the Human Apurinic/apyrimidinic Endonuclease 1 (APE1) (AID 1705; also: potency is read from the fitted curve at half-maximal effect;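 as to activity change, negative = inhibition: TAMRA fluorescence gain over two minutes as APE1 cuts a quenched THF abasic duplex; % is scaled to controls: 0 for no effect and ±100 for the full control effect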)
How it was run: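 Read-out: TAMRA fluorescence (525 nm ex, 598 nm em) from cleavage of a quenched THF abasic-site duplex, 50 nM final; activity taken as intensity change between third and first of three reads 60 s apart.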

[4] = Counterscreen for APE1 Inhibitors: Fluorescent Dye Displacement Validation Assay (AID 1707);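 also: plate controls were ThO with dsDNA and no compound for no effect and ThO without dsDNA for full effect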
How it was run: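 Counterscreen flags promiscuous DNA binders: compounds displacing ThO from duplex DNA (abasic THF site, 50 nM) reduce 540 nm emission (480 nm excitation). ThO 250 nM final; Tris-HCl pH 7.5 with NaCl, MgCl2 and Tween-20.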

[5] = Cell Viability - LYMP2-020 (AID 986);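 also: plate controls were DMSO only for no effect and tetraoctylammonium bromide at 92 µM for full effect; nearly all actives have a fitted effect of over 55% in size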
How it was run: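 Cytotoxicity in qHTS format: luminescent ATP readout from CellTiter-Glo after 24 h compound exposure at 37 C in complete medium. LYMP2-020 lymphoblastoid cells were seeded at 2500/well; concentration-response data fitted to the Hill equation for AC50.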

[6] = Cell Viability - LYMP2-022 (AID 987);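 also: 0% = DMSO alone and full effect = tetraoctylammonium bromide at 92 µM; nearly all actives have a fitted effect of over 55% in size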
How it was run: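 Cytotoxicity read as decreased cellular ATP (CellTiter-Glo luminescence, 30 min room temperature) after 24 hours compound exposure of 2500 lymphoblastoid LYMP2-022 cells/well at 37 C. Concentration-response data fitted with standard Hill equation for AC50.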

[7] = Cell Viability - LYMP2-024 (AID 988);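 also: plate controls were DMSO only for no effect and 92 µM tetraoctylammonium bromide for full effect; nearly all actives have a fitted effect of over 60% in size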
How it was run: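 Cytotoxicity was taken as a decrease in ATP (CellTiter-Glo luminescence) after 24 hr compound exposure at 37 C of LYMP2-024 lymphoblastoid cells, 2500 cells/well. Concentration-response data were fitted to the Hill equation to give AC50.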

[8] = Cell Viability - LYMP1-002 - Assay at 24 hr (AID 993); also: % is scaled to controls: 0 for no effect and ±100 for the full control effect
How it was run: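 qHTS cytotoxicity at 24 h: CellTiter-Glo ATP luminescence in lymphoblastoid line LYMP1-002 incubated with compound at 37 °C. Concentration-response modeled with the Hill equation for AC50; tetraoctylammonium bromide served as positive control.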

[9] = Cell Viability - LYMP1-002 - Assay at 40 hr (AID 994);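 also: 0% = DMSO only and full inhibition = 92 µM tetraoctylammonium bromide; nearly all actives have a fitted effect of over 60% in size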
How it was run: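 Cytotoxicity was read as loss of cellular ATP (CellTiter-Glo luminescence) after 40 hr compound exposure at 37 C of 2500 LYMP1-002 lymphoblastoid cells per well. Concentration-response data were fitted with the standard Hill equation to give AC50.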

[10] = target: alpha-glucosidase (Oryza sativa, rice) (UniProt Q653V4); assay: Counterscreen for Glucocerebrosidase Inhibitors: qHTS Assay for Rice alpha-Glucosidase at pH 5.0 (AID 997);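 also: 0% = full activity with enzyme and -100% = basal without enzyme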
How it was run: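 Endpoint fluorogenic assay at pH 5.0: compounds (0.7 nM to 77 uM) titrated against 4 nM rice enzyme and 400 uM 4-MU-alpha-glucoside for 20 min at room temperature; NaOH/glycine stop, read ex 365/em 440 nm, Hill-fitted AC50.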

[11] = measured here: cell count channel max response
[12] = measured here: lipid channel max response

DNA repair nuclease/redox regulator APEX1 (Homo sapiens), sequence (P27695 whole entry, looked up): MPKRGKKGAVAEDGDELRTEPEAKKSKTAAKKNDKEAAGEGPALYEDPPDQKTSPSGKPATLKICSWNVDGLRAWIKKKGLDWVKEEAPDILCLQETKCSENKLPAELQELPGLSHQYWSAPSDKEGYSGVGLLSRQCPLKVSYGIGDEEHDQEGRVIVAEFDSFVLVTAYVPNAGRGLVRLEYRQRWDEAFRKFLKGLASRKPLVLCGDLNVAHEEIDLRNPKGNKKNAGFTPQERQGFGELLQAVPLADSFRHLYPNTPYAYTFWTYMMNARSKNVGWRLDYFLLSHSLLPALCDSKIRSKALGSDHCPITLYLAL

CC(C)(C)c1onc(OCP(=O)(O)O)c1CC(N)C(=O)O (stereo not given)
outcome [1]: inactive
activity change, negative = inhibition ([2]; at 57.5 µM (top of the series)): -0.922% (inactive)
max response [2, 11]: -37.6%
max response [2, 12]: -40.1%
Potency [3]: inactive
Potency [4]: inactive

c1ccc(CN(CC2=NCCN2)c2ccccc2)cc1
activity change, negative = inhibition ([2]; at 25.7 µM (top of the series)): -2.49% (inactive)
activity change, negative = inhibition ([2]; at 57.5 µM (top of the series)): -1.31% (inactive)
max response [2, 11]: 2.23% and 6.19%
max response [2, 12]: -3.05% and 6.55%

Cc1cc(CC(=O)O)n(C)c1C(=O)c1ccc(Cl)cc1
Potency [5]: inactive
Potency [6]: inactive
outcome [7]: inactive
Potency [8]: inactive
Potency [9]: inactive
activity change, negative = inhibition ([2]; at 25.7 µM (top of the series)): -0.167% (inactive)
activity change, negative = inhibition ([2]; at 57.5 µM (top of the series)): 7.69% (inactive)
max response [2, 11]: -0.357% and 17.9%
max response [2, 12]: 0.164% and 28.7%

c1ccc2c(CC3=NCCN3)cccc2c1
activity change, negative = inhibition ([2]; at 25.7 µM (top of the series)): -0.324% (inactive)
activity change, negative = inhibition ([2]; at 57.5 µM (top of the series)): 4.27% (inactive)
max response [2, 11]: -14.5% and 1.91%
max response [2, 12]: -13.5% and 9.6%

CN(C)CCCN1c2ccccc2CCc2ccccc21
outcome [10]: inactive
activity change, negative = inhibition ([2]; at 25.7 µM (top of the series)): -3.67% (inactive)
activity change, negative = inhibition ([2]; at 57.5 µM (top of the series)): -1.66% (inactive) and 1.56% (inactive)
max response [2, 11]: -3.16% and 7.78% and 14.5%
max response [2, 12]: -7.45% and 10.3% and 14.3%
Potency [3]: inactive
Potency [4]: inactive

CC(C(O)c1ccc(O)cc1)N1CCC(Cc2ccccc2)CC1 (stereo not given)
activity change, negative = inhibition ([2]; at 57.5 µM (top of the series)): 3.33% (inactive)
max response [2, 11]: 9.6%
max response [2, 12]: 16%
Potency [3]: inactive
Potency [4]: inactive

Nc1ccc(S(=O)(=O)Nc2nccs2)cc1
Potency [8]: inactive
Potency [9]: inactive
activity change, negative = inhibition ([2]; at 25.7 µM (top of the series)): 0.978% (inactive)
activity change, negative = inhibition ([2]; at 57.5 µM (top of the series)): 7.82% (inactive)
max response [2, 11]: 0.0037% and 29.7%
max response [2, 12]: 1.28% and 42.1%

Cc1c(Cl)cccc1Nc1ccccc1C(=O)O
activity change, negative = inhibition ([2]; at 25.7 µM (top of the series)): -0.93% (inactive)
max response [2, 11]: -6.86%
max response [2, 12]: -11.8%

OCCN1CCN(CCCN2c3ccccc3Sc3ccc(Cl)cc32)CC1
outcome [10]: inactive
activity change, negative = inhibition ([2]; at 25.7 µM (top of the series)): -1.31% (inactive)
activity change, negative = inhibition ([2]; at 57.5 µM (top of the series)): 2.76% (inactive)
max response [2, 11]: -14.4% and -12.4%
max response [2, 12]: -12.9% and -6.81%
Potency [3]: inactive
Potency [4]: inactive

CCN(CC)CCCC(C)Nc1c2ccc(Cl)cc2nc2ccc(OC)cc12 (stereo not given)
activity change, negative = inhibition ([2]; at 57.5 µM (top of the series)): 9.16% (inactive) and 1.41% (inactive)
max response [2, 11]: 2.35% and -26.6%
max response [2, 12]: 14.1% and -23.7%
Potency [3]: 15.8 µM (active)
